Read-out in one assay: Decorin, DCN (gene 1634)
Nature of the assay: BSK_MyoF_Decorin: BioMAP Diversity Plus: MyoF Assay for Decorin Biomarker Activity (AID 2284265). The note with it: primary human lung fibroblasts. Put shortly: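 Human lung fibroblast cultures were dosed for 24 h, and decorin was then measured by ELISA. Parallel cultures were stained with sulforhodamine B for total protein as a cytotoxicity check. Gain of signal was fitted relative to DMSO.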

Read-out in assay [1]: KRT18 (gene 3875)
The assay can be described thus: BSK_BF4T_Keratin818: BioMAP Diversity Plus: BF4T Assay for Keratin 818 Biomarker Activity (AID 2284266). The note with it: primary human bronchial epithelial cells with fibroblasts. Put shortly:
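Keratin 8/18 levels quantified by ELISA after 24 h chemical treatment of bronchial epithelial cell/dermal fibroblast co-cultures, fitted in positive direction relative to DMSO. Parallel SRB staining tracks overt cytotoxicity.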

Assay [2] in a line: BSK_MyoF_SRB: Viability Assessment in the BioMAP Diversity Plus: MyoF Assay (AID 2284267).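 Further: total protein by SRB absorbance in parallel cultures as cytotoxicity measure; cells assessed 24 h after compound addition.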 The note with it: primary human lung fibroblasts. Put shortly: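 In this viability endpoint, fibroblasts from human lung are treated for 24 h, TCA-fixed, SRB-stained (0.1%) and read at 560 nm. Gain of signal relative to DMSO defines activity.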
Read-out in assay [3]: Matrix Metallopeptidase 1 (MMP1), MMP1 (gene 4312)
Nature of the assay: BSK_MyoF_MMP1: BioMAP Diversity Plus: MyoF Assay for Matrix Metallopeptidase 1 (MMP1) Biomarker Activity (AID 2284268). The note with it: primary human lung fibroblasts. Put shortly:
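Human lung fibroblast primary cells; MMP1 measured by ELISA 24 h after dosing, fitted in the positive direction relative to DMSO. Parallel SRB staining (0.1%, after 10% TCA fixation, 560 nm) assesses overt cytotoxicity.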

Read-out in assay [4]: TIMP metallopeptidase inhibitor 1 (TIMP1), TIMP1 (gene 7076)
Nature of the assay: BSK_MyoF_TIMP1: BioMAP Diversity Plus: MyoF Assay for TIMP metallopeptidase inhibitor 1 (TIMP1) Biomarker Activity (AID 2284269). The note with it: primary human lung fibroblasts. Put shortly: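 Fibroblasts from human lung are dosed with chemical, cultured 24 h, and assayed for TIMP-1 by ELISA. Increases over the DMSO baseline are scored, with SRB total-protein staining run in parallel for cytotoxicity.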

Read-out in assay [5]: Matrix Metallopeptidase 1 (MMP1), MMP1 (gene 4312)
The assay can be described thus: BSK_BF4T_MMP1: BioMAP Diversity Plus: BF4T Assay for Matrix Metallopeptidase 1 (MMP1) Biomarker Activity (AID 2284270). The note with it: primary human bronchial epithelial cells with fibroblasts. Put shortly: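 MMP-1 quantified by ELISA in primary human bronchial epithelial/dermal fibroblast co-cultures, 24 hours post-dosing, with DMSO as baseline; parallel sulforhodamine B staining (560 nm) tracks overt cytotoxicity.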

Read-out in assay [6]: Matrix Metallopeptidase 3 (MMP3), MMP3 (gene 4314)
The assay can be described thus: BSK_BF4T_MMP3: BioMAP Diversity Plus: BF4T Assay for Matrix Metallopeptidase 3 (MMP3) Biomarker Activity (AID 2284271). The note with it: primary human bronchial epithelial cells with fibroblasts. Put shortly:
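MMP-3 level read by ELISA after 24 h chemical exposure of bronchial epithelial cell/dermal fibroblast co-cultures, fitted upward relative to DMSO. Parallel cultures stained with 0.1% SRB after TCA fixation gauge overt cytotoxicity.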

Read-out in assay [7]: Tissue plasminogen activator (tPA), PLAT (gene 5327)
Nature of the assay: BSK_BF4T_tPA: BioMAP Diversity Plus: BF4T Assay for Tissue plasminogen activator (tPA) Biomarker Activity (AID 2284272). The note with it: primary human bronchial epithelial cells with fibroblasts. Put shortly:
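tPA level quantified by ELISA at 24 h post-treatment in bronchial epithelial/dermal fibroblast co-cultures, gain of signal scored against DMSO baseline. Parallel cultures stained with 0.1% SRB (560 nm) to flag overt cytotoxicity.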

Read-out in assay [8]: Matrix Metallopeptidase 9 (MMP9), MMP9 (gene 4318)
The assay can be described thus: BSK_BF4T_MMP9: BioMAP Diversity Plus: BF4T Assay for Matrix Metallopeptidase 9 (MMP9) Biomarker Activity (AID 2284276). The note with it: primary human bronchial epithelial cells with fibroblasts. Put shortly: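 MMP-9 levels were measured by ELISA after 24 h exposure of bronchial epithelial cell/dermal fibroblast co-cultures, with DMSO as baseline. Parallel cultures were stained with 0.1% SRB after TCA fixation, read at 560 nm, to flag overt cytotoxicity.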

Read-out in assay [9]: Intercellular Adhesion Molecule 1 (ICAM1), ICAM1 (gene 3383)
The assay can be described thus: BSK_BE3C_ICAM1: BioMAP Diversity Plus: BE3C Assay for Intercellular Adhesion Molecule 1 (ICAM1) Biomarker Activity (AID 2284278).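 On outcome: cell-surface ICAM-1 protein level quantified by ELISA.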 The note with it: primary human bronchial epithelial cells. Put shortly: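 hu bronchial epithelial primary cells, 24 h cpd exposure, ICAM-1 ELISA; gain-of-signal fit vs DMSO baseline.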

Read-out in assay [10]: Interferon-inducible T-cell alpha chemoattractant (ITAC), CXCL11 (gene 6373)
The assay can be described thus: BSK_BE3C_ITAC: BioMAP Diversity Plus: BE3C Assay for Interferon-inducible T-cell alpha chemoattractant (ITAC) Biomarker Activity (AID 2284279). The note with it: primary human bronchial epithelial cells. Put shortly: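 BE3C cells (human primary bronchial epithelium), 24 h compound exposure, I-TAC by ELISA, DMSO = negative control/baseline, positive fitting direction.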

Read-out in assay [11]: Interleukin-8 (IL8), CXCL8 (gene 3576)
The assay can be described thus: BSK_BE3C_IL8: BioMAP Diversity Plus: BE3C Assay for Interleukin-8 (IL8) Biomarker Activity (AID 2284280). The note with it: primary human bronchial epithelial cells. Put shortly: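 Primary human bronchial epithelial cells (BE3C system) were exposed to test chemical for 24 h, and IL-8 levels were then measured by ELISA. Activity was fitted in the positive (gain-of-signal) direction against a DMSO negative-control baseline.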

Read-out in assay [12]: Epidermal growth factor receptor (EGFR), EGFR (gene 1956)
The assay can be described thus: BSK_BE3C_EGFR: BioMAP Diversity Plus: BE3C Assay for Epidermal growth factor receptor (EGFR) Biomarker Activity (AID 2284281). The note with it: primary human bronchial epithelial cells. Put shortly:
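Human primary bronchial epithelial cells were exposed to compound for 24 h, and cell-surface EGFR was then quantified by ELISA. Activity was fitted in the positive direction against the DMSO vehicle baseline.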

Read-out in assay [13]: KRT18 (gene 3875)
Nature of the assay: BSK_BE3C_Keratin818: BioMAP Diversity Plus: BE3C Assay for Keratin 818 Biomarker Activity (AID 2284282). The note with it: primary human bronchial epithelial cells. Put shortly:
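In this multiplexed primary-cell system, bronchial epithelial cells were dosed and harvested at 24 h. Keratin 8/18 was determined by ELISA and analysed for increases over DMSO controls.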

Read-out in assay [14]: Matrix Metallopeptidase 9 (MMP9), MMP9 (gene 4318)
The assay can be described thus: BSK_BE3C_MMP9: BioMAP Diversity Plus: BE3C Assay for Matrix Metallopeptidase 9 (MMP9) Biomarker Activity (AID 2284283). The note with it: primary human bronchial epithelial cells. Put shortly:
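Human primary bronchial epithelial cells exposed 24 h to compound. MMP9 quantified by ELISA. SRB total-protein staining of parallel cultures assesses cytotoxicity. Positive-direction fit relative to DMSO.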

Read-out in assay [15]: Plasminogen activator inhibitor-1 (PAI1), SERPINE1 (gene 5054)
The assay can be described thus: BSK_CASM3C_PAI1: BioMAP Diversity Plus: CASM3C Assay for Plasminogen activator inhibitor-1 (PAI1) Biomarker Activity (AID 2284284). The note with it: primary human coronary artery smooth muscle cells.

Read-out in assay [16]: Plasminogen Activator Inhibitor-1 (PAI1), SERPINE1 (gene 5054)
The assay can be described thus: BSK_BF4T_PAI1: BioMAP Diversity Plus: BF4T Assay for Plasminogen Activator Inhibitor-1 (PAI1) Biomarker Activity (AID 2284273). The note with it: primary human bronchial epithelial cells with fibroblasts. Put shortly: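 PAI-1 levels quantified by ELISA 24 h post-dosing in bronchial epithelial cell plus dermal fibroblast cultures. Signal gain referenced to DMSO baseline. Sulforhodamine B total-protein staining of parallel wells checked cytotoxicity.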

A short description of assay [17]: BSK_BF4T_SRB: Viability Assessment in the BioMAP Diversity Plus: BF4T Assay (AID 2284274). The note with it: primary human bronchial epithelial cells with fibroblasts. Put shortly: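 Cytotoxicity measured as total protein: cells fixed with 10% TCA, stained with 0.1% SRB, read at 560 nm. Bronchial epithelial/dermal fibroblast co-culture, 24 h after dosing, with positive-direction fitting relative to DMSO.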

Read-out in assay [18]: urokinase Plasminogen Activator (uPA), PLAU (gene 5328)
Nature of the assay: BSK_BF4T_uPA: BioMAP Diversity Plus: BF4T Assay for urokinase Plasminogen Activator (uPA) Biomarker Activity (AID 2284275). The note with it: primary human bronchial epithelial cells with fibroblasts. Put shortly:
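uPA levels measured by ELISA at 24 hours in BF4T cultures (bronchial epithelial cells plus dermal fibroblasts) and compared with DMSO; cytotoxicity tracked in parallel cultures by sulforhodamine B staining.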

Read-out in assay [19]: Interleukin-8 (IL8), CXCL8 (gene 3576)
Nature of the assay: BSK_IMphg_IL8: BioMAP Diversity Plus: IMphg Assay for Interleukin-8 (IL8) Biomarker Activity (AID 2284277). The note with it: primary human endothelial cells with macrophages. Put shortly: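 IL-8 levels were measured by ELISA 24 h after dosing in primary human venular endothelial cell–macrophage cultures, referenced to DMSO; parallel SRB staining monitored overt cytotoxicity.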

Values joined by “and” are separate entries in the source; they are usually repeats but may differ in a detail not shown here. Identical values can stand only once. Where a structure was tested more than once in an assay, its records may differ in their call. Active and inactive are the calls of the source. How the source made its calls: active means hit-call score of the fitted dose curve at least 0.9, where 1 is the maximum; inactive means score below 0.9.

The record followed here is PubChem BioAssay (EPA / NIEHS).

Consider `NC(=O)C(F)(F)C(F)(F)C(F)(F)C(F)(F)F`, for which the outcome is “inactive” with Decorin, DCN (gene 1634); “inactive” with KRT18 (gene 3875) [1]; “inactive” in assay [2]; “inactive” in [3]; “inactive” in assay [4]; “inactive” in assay [5]. In addition, the outcome in [6], in assay [7], in [8], in [9], in [10] and in assay [11] was inactive. The result (in assay [12]; with KRT18 (gene 3875) [13]; in [14]; in assay [15]) was inactive.
In the case of `FC(F)(F)C(F)(F)C(F)(F)C(F)(F)C(F)(F)C(F)(F)C(F)(F)Br`, the outcome in the assay with Decorin, DCN (gene 1634) is “inactive”; in the assay with KRT18 (gene 3875) [1], “inactive”; in [2], “inactive”; in assay [3], “inactive”; in assay [4] it was “inactive”; in assay [6], “inactive”. Further, the outcome in assay [7], in assay [16], in [8], in [9], in assay [11] and in [12] was inactive. Besides, the outcome (in the assay with KRT18 (gene 3875) [13]; in assay [14]; in assay [15]) was inactive.
On to `O=C(CC(=O)C(F)(F)C(F)(F)F)C(F)(F)F`, for which the outcome was “inactive” in the assay with Decorin, DCN (gene 1634); “inactive” with KRT18 (gene 3875) [1]; “inactive” in [2]; “inactive” in [3]; “inactive” in [4]; “inactive” in assay [5]. For the same compound, the outcome in assay [6], in [7], in assay [17], in [8], in assay [9] and in assay [11] was inactive. The outcome (in assay [12]; with KRT18 (gene 3875) [13]; in [14]; in [15]) was inactive.
For the compound `FC(F)(F)C(F)(F)C(F)(F)C(F)(F)C(F)(F)C(F)(F)CCS`, the outcome with Decorin, DCN (gene 1634) is “inactive”; with KRT18 (gene 3875) [1] it was “inactive”; in assay [2], “inactive”; in [3] it was “inactive”; in assay [4] it was “inactive”; in assay [6], “inactive”. For the same compound, the outcome in [7], in assay [17], in assay [18], in assay [8], in [9] and in [10] was inactive. Besides, the outcome (in assay [11]; in assay [12]; with KRT18 (gene 3875) [13]; in assay [14]; in assay [15]) was inactive.
Broadly, the AC50 is the midpoint of the concentration-response curve, whichever way the signal moves. `OCCCC(F)(F)C(F)(F)C(F)(F)C(F)(F)C(F)(F)C(F)(F)C(F)(F)F`: the AC50 with Decorin, DCN (gene 1634) is 51.2 µM (active) and 52.2 µM (active); in the assay with KRT18 (gene 3875) [1], 23.7 µM (active) and 47.1 µM (active); in assay [2] it was 44.8 µM (active) and 56.2 µM (active); in assay [3], 48 µM (active); in [4], 54.9 µM (active) and 47.5 µM (active); in assay [6], 57.5 µM (active) and 32.4 µM (active). Moreover, the half-maximal activity concentration (AC50) in assay [7] was 56.6 µM (active) and 47.7 µM (active); in assay [16], 47.5 µM (active) and 39.4 µM (active); in [8], 44.8 µM (active) and 55.3 µM (active); in assay [9], 53.8 µM (active) and 51.3 µM (active); in assay [11], 37.1 µM (active) and 43 µM (active); in [12] it was 20.4 µM (active) and 47.3 µM (active). Also, the AC50 is 50.6 µM (active) and 48.5 µM (active) with KRT18 (gene 3875) [13]; 47.3 µM (active) and 55.3 µM (active) in assay [14]; 45.3 µM (active) and 48.2 µM (active) in assay [15]. For the same compound, in assay [3], the result was inactive.
For `FC(F)(F)C(F)(F)C(F)(F)C(F)(F)C(F)(F)C(F)(F)C(F)(F)I`, the outcome in the assay with Decorin, DCN (gene 1634) was “inactive”; with KRT18 (gene 3875) [1], “inactive”; in assay [4], “inactive”; in [6], “inactive”; in assay [7], “inactive”; in assay [16], “inactive”. The outcome (in assay [8]; in [19]; in [9]; in assay [11]; in [12]; in the assay with KRT18 (gene 3875) [13]) was inactive. Further, the result in [14] and in assay [15] was inactive. The half-maximal activity concentration (AC50) in assay [2] was 4.81 µM (active) and 4.71 µM (active); in assay [3], 2.4 µM (active) and 2.55 µM (active).
